Laboratory results reported in the supplement of paper PMC11732987, “Enantioselective OTUD7B fragment discovery through chemoproteomics screening and high-throughput optimisation” (Communications Chemistry, 2025).

How the values were obtained:
Test in all cases: log2 ratio of Biotin-Ahx-Ub-VS probe labelling (fragment/DMSO); higher = less target engagement (more negative = stronger competition), active = hit call of the paper (q ≤ 0.05, log2 ratio ≤ -1)
Details in all cases: compound concentration: 200 uM; treatment time: 3 h
[1] = biological target: USP34 (UniProt Q70CQ2)
Chain of USP34 (Q70CQ2 whole entry, the tested form may be a part): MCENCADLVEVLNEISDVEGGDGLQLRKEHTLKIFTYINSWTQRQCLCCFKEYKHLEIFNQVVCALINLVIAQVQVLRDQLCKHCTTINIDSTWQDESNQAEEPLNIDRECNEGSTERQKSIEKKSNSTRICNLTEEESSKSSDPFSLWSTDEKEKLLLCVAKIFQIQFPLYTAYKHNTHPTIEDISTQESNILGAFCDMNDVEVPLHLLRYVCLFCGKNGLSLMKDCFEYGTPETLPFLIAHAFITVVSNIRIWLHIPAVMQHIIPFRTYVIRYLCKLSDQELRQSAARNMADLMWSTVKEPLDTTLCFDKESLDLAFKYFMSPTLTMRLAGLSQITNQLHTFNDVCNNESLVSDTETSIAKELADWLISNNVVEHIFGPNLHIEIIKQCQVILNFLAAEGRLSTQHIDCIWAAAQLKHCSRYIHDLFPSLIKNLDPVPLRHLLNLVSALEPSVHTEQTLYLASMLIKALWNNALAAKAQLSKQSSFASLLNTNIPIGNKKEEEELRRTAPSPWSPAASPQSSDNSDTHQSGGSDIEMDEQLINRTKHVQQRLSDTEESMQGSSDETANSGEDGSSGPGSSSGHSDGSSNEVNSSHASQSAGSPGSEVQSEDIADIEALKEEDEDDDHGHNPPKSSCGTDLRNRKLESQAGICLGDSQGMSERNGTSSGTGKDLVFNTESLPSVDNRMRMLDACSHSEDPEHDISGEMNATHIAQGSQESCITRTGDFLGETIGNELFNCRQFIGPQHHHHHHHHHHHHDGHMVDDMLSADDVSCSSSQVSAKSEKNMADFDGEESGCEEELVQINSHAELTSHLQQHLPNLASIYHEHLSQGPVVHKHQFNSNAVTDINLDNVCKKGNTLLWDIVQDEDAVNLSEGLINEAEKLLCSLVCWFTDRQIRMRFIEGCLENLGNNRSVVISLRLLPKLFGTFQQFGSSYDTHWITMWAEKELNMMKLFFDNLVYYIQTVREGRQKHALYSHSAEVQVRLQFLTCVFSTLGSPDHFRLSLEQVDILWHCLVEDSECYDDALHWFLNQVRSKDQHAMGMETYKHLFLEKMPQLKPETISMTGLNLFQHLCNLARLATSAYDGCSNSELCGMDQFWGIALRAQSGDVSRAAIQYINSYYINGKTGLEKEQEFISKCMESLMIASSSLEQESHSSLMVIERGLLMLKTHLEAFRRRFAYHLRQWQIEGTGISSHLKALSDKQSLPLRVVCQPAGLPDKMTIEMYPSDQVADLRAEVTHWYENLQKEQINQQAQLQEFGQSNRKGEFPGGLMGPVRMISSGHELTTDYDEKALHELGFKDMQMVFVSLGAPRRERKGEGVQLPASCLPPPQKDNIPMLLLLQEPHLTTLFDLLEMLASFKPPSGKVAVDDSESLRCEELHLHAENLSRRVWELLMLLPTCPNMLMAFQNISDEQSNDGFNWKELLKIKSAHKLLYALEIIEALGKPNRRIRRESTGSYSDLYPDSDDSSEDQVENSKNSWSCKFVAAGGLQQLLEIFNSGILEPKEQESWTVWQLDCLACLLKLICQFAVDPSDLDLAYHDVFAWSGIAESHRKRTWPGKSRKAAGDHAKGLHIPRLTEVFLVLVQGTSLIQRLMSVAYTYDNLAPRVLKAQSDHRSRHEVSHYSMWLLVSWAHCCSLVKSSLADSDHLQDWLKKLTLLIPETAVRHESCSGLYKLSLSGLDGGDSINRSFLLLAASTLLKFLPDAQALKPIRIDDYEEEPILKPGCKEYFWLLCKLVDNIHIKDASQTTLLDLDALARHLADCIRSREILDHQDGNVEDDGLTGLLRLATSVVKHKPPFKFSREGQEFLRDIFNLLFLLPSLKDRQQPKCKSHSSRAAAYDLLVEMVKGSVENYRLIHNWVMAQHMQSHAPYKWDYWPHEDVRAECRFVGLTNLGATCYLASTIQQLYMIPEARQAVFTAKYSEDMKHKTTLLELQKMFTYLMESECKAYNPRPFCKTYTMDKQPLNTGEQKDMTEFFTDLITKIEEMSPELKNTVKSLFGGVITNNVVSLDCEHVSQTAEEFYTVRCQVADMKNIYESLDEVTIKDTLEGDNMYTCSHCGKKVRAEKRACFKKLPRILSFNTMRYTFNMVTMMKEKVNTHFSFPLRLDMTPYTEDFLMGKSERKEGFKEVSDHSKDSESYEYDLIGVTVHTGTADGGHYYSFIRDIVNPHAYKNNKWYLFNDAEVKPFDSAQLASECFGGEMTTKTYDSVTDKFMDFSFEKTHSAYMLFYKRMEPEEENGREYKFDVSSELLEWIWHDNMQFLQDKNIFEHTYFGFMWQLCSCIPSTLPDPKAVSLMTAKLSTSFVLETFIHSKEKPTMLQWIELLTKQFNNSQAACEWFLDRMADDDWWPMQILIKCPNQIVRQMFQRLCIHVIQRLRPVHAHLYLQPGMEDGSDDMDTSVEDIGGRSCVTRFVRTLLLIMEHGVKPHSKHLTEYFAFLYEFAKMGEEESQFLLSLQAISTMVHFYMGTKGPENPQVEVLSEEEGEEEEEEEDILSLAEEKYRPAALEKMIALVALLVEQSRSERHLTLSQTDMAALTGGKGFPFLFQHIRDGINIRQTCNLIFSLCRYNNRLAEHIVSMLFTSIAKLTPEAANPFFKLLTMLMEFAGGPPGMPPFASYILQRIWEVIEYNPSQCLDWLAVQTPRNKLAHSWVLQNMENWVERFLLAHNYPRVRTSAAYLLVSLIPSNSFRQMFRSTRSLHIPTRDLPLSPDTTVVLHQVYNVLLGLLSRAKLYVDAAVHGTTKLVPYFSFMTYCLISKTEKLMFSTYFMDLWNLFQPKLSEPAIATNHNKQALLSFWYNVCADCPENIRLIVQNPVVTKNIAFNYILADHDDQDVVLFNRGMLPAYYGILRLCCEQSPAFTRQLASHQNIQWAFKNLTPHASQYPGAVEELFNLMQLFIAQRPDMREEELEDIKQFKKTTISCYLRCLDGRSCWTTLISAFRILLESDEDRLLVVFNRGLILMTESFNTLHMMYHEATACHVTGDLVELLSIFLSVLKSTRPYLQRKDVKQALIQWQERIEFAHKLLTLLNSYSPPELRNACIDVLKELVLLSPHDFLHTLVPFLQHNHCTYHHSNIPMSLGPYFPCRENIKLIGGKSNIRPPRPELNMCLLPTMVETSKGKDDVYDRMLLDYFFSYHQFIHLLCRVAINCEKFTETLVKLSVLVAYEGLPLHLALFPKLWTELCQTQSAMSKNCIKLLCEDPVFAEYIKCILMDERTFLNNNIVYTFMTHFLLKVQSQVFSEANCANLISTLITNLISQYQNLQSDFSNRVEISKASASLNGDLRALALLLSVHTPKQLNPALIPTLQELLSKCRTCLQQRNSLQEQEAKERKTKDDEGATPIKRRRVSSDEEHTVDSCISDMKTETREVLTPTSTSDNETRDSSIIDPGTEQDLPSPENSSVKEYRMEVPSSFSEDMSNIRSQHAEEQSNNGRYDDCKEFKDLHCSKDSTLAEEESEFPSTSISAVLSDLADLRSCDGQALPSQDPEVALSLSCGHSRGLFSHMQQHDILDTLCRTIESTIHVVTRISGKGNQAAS
Summary of the method: (§1)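 HEK293T lysate, 495 µg per sample in Tris/CHAPS/IGEPAL buffer with protease inhibitors, was treated in triplicate with fragment at 200 µM or vehicle for 3 h and then with Biotin-Ahx-Ub-VS at 0.5 µM final for 1 h. Labelled DUBs were NeutrAvidin-enriched, digested with LysC and trypsin, and run by diaPASEF LC-MS/MS. Spectronaut label-free quantities were global-median-normalised, and values are average log2 fragment/vehicle ratios by unpaired t-test on proteins with ≥2 unique peptides.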

[2] = biological target: T1, USP36 (UniProt Q9P275)
T1 sequence (whole entry): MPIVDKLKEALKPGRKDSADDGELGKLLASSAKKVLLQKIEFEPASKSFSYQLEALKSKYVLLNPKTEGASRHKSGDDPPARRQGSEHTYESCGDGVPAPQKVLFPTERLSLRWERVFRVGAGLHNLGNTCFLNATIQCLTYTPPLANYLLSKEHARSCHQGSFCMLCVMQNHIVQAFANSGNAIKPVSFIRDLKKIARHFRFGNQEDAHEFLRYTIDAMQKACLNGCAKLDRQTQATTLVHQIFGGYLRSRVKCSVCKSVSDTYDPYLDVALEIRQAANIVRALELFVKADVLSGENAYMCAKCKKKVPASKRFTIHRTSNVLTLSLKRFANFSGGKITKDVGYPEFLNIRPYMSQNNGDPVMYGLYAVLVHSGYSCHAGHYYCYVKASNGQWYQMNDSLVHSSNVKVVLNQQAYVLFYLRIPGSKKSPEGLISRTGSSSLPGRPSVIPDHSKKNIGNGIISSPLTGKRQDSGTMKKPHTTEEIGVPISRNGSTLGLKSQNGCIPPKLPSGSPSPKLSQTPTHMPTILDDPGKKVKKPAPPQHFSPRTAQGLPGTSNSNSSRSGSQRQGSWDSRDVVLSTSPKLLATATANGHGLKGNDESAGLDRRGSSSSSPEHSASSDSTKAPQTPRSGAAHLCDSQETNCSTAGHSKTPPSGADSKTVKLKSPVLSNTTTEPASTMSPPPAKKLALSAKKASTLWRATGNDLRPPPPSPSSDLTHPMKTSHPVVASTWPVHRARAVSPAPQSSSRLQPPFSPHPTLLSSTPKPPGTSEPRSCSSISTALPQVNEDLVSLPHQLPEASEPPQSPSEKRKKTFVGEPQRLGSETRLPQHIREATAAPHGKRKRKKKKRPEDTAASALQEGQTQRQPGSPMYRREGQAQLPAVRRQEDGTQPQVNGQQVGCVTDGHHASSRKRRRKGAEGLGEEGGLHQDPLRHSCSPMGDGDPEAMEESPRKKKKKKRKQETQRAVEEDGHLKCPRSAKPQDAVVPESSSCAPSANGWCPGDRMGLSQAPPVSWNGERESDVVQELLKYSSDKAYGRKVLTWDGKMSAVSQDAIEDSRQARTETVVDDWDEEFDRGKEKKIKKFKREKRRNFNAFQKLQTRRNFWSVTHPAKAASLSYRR
Summary of the method: as §1

[3] = biological target: T2, USP38 (UniProt Q8NB14)
T2 sequence (whole entry): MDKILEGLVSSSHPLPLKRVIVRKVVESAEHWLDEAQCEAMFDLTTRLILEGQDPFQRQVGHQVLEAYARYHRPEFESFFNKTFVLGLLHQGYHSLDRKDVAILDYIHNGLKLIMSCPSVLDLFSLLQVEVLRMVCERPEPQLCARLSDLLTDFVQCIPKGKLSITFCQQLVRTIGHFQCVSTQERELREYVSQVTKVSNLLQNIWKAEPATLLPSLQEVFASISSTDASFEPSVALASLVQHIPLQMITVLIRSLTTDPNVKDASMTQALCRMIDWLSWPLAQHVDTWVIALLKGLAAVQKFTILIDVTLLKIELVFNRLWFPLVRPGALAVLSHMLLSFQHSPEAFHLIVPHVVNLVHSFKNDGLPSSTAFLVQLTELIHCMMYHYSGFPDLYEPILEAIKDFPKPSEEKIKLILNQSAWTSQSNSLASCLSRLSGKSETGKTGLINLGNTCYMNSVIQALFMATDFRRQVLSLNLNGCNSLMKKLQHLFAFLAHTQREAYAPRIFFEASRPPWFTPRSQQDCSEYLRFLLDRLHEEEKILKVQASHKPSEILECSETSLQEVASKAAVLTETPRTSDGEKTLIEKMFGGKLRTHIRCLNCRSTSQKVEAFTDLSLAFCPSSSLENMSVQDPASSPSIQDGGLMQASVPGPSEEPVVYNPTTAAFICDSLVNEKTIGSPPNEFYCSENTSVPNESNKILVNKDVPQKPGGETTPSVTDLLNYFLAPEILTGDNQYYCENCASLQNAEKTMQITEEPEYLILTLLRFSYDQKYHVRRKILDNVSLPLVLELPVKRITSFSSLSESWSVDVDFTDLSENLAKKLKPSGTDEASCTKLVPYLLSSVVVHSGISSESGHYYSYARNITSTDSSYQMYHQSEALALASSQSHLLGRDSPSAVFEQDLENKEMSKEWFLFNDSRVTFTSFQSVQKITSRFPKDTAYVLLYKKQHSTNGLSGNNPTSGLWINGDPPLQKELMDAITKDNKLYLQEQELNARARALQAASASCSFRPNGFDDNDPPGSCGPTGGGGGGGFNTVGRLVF
Summary of the method: as §1

[4] = biological target: T3, USP39 (UniProt Q53GS9)
T3 sequence (whole entry): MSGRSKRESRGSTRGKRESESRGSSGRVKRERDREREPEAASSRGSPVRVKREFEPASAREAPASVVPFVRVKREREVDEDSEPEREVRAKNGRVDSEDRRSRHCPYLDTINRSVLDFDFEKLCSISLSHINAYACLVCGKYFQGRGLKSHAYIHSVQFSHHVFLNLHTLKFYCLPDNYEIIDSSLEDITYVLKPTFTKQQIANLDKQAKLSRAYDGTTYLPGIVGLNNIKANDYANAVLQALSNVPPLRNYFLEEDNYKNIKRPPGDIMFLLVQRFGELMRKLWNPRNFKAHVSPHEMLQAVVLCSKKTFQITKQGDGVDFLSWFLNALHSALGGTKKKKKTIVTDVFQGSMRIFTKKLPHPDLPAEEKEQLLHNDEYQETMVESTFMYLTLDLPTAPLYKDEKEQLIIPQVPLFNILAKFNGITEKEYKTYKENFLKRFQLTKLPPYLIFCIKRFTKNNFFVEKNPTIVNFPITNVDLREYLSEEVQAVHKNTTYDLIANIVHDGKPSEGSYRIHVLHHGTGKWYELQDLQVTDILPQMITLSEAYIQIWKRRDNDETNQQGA
Summary of the method: as §1

[5] = biological target: T4, USP4 (UniProt Q13107)
T4 sequence (whole entry): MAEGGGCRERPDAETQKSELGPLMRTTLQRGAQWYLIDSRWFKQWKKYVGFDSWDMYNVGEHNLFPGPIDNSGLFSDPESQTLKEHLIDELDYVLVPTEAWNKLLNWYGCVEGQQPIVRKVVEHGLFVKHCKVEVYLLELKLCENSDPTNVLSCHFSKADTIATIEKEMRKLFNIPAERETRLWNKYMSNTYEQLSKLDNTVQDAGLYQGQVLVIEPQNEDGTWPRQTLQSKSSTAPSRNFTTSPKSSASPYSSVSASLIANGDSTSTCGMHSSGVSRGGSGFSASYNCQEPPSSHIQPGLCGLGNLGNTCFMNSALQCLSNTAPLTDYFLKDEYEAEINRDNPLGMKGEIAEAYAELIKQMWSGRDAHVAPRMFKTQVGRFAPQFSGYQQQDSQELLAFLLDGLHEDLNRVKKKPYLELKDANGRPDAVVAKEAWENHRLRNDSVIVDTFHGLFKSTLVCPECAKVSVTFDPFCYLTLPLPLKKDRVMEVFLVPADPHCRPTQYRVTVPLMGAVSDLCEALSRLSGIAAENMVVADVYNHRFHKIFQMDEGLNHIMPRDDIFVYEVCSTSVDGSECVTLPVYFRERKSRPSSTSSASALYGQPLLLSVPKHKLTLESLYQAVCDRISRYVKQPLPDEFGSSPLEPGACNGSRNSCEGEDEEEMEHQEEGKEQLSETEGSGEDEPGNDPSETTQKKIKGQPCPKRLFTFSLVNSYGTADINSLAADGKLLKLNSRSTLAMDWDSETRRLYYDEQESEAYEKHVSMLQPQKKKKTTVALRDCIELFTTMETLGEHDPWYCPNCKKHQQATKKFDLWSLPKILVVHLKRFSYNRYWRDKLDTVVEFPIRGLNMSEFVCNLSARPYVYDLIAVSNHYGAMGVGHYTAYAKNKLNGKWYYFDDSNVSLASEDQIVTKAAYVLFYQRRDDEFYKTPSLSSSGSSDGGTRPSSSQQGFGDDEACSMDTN
Summary of the method: as §1

Measured: log2 ratio of Biotin-Ahx-Ub-VS probe labelling

O=C(CCl)N1CCC(OCc2ccccc2F)CC1
inactive: [1] -0.138 | [2] 0.169 | [3] 0.211 | [4] 0.264 | [5] -0.121
